Data taken from PubChem BioAssay (EPA / NIEHS).
Inconclusive results are not listed. Activity calls are given as the source filed them. How the source made its calls, unless noted: active means hit-call score of the fitted dose curve at least 0.9, where 1 is the maximum; inactive means score below 0.9. Peptide text beside a SMILES is read from it.

Key:
[1] = target: Paired box protein Pax-6 (Homo sapiens) (UniProt P26367); assay: ATG_Pax6_CIS: Attagene CIS-FACTORIAL HepG2 Assay for human Paired Box 6 (PAX6) (AID 2282956); settings: HepG2 CIS-FACTORIAL PAX6 reporter transcription, RNA readout; actives raise or lower the signal
Chain of Paired box protein Pax-6 (Homo sapiens) (P26367 whole entry, looked up): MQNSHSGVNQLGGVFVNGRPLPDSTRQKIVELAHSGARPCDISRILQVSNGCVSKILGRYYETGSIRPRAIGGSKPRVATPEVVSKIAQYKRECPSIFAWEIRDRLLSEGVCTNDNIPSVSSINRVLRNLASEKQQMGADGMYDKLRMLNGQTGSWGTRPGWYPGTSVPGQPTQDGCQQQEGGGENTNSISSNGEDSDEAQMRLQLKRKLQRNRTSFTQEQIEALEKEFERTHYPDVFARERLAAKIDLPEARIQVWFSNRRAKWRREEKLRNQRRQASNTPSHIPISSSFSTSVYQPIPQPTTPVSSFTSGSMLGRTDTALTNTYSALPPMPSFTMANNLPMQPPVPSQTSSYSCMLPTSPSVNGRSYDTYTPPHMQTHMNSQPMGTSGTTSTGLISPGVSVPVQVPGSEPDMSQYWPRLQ
Procedure, shortened: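 Read-out is reporter transcript level, measured by RT-PCR with fluorescent primer extension and capillary electrophoresis after 24 h dosing of transfected HepG2 cells. Activity in either direction fitted relative to DMSO control.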

[2] = ATG_PXRE_CIS: Attagene CIS-FACTORIAL HepG2 Assay for human Pregnane X Receptor Element (PXRE) (AID 2282957); settings: HepG2 Attagene CIS-FACTORIAL PXRE reporter, mRNA; actives raise or lower the signal
Procedure, shortened: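 Bidirectional activity, baselined to DMSO, derived from reporter mRNA fluorescence (RT-PCR plus capillary electrophoresis) in HepG2 cells bearing cis-promoter reporter units, 24 h exposure.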

[3] = ATG_PPRE_CIS: Attagene CIS-FACTORIAL HepG2 Assay for human Peroxisome Proliferator-activated Response Element (PPRE) (AID 2282958); settings: HepG2 PPRE cis-element reporter, Attagene transcription factor profiling; actives raise or lower the signal
Procedure, shortened: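 HepG2 cells are transiently transfected with multiplexed cis-promoter reporter units to report endogenous PPAR activity. After 24 h dosing, reporter mRNA is read by RT-PCR and capillary electrophoresis. Fitting is bidirectional against DMSO.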

[4] = ATG_RORE_CIS: Attagene CIS-FACTORIAL HepG2 Assay for human RAR-related Orphan Receptor Element (RORE) (AID 2282959); settings: HepG2 Attagene cis-factorial RORE reporter, mRNA; actives raise or lower the signal
Procedure, shortened: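 HepG2 cells carrying transiently transfected cis-regulated reporter units; RORE-driven reporter mRNA quantified 24 h post-dosing by RT-PCR, 6-FAM primer extension, HpaI digestion and capillary electrophoresis. Bidirectional fit versus DMSO.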

[5] = ATG_Sox_CIS: Attagene CIS-FACTORIAL HepG2 Assay for human SRY-box transcription factor (SOX) (AID 2282960); settings: HepG2 Attagene cis-factorial SOX reporter, mRNA; actives raise or lower the signal
Procedure, shortened: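 HepG2 cells transiently transfected with multiple cis-regulated reporter units, then dosed for 24 h. Reporter mRNA quantified by RT-PCR, fluorescent labelling, HpaI digestion and capillary electrophoresis; bidirectional fit versus DMSO.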

[6] = target: Transcription factor Sp1 (Homo sapiens) (UniProt P08047); assay: ATG_Sp1_CIS: Attagene CIS-FACTORIAL HepG2 Assay for human Specificity Protein 1 (Sp1) (AID 2282961); settings: HepG2 Sp1 cis-reporter transcription, actives raise or lower the signal
Chain of Transcription factor Sp1 (Homo sapiens) (P08047 whole entry, looked up): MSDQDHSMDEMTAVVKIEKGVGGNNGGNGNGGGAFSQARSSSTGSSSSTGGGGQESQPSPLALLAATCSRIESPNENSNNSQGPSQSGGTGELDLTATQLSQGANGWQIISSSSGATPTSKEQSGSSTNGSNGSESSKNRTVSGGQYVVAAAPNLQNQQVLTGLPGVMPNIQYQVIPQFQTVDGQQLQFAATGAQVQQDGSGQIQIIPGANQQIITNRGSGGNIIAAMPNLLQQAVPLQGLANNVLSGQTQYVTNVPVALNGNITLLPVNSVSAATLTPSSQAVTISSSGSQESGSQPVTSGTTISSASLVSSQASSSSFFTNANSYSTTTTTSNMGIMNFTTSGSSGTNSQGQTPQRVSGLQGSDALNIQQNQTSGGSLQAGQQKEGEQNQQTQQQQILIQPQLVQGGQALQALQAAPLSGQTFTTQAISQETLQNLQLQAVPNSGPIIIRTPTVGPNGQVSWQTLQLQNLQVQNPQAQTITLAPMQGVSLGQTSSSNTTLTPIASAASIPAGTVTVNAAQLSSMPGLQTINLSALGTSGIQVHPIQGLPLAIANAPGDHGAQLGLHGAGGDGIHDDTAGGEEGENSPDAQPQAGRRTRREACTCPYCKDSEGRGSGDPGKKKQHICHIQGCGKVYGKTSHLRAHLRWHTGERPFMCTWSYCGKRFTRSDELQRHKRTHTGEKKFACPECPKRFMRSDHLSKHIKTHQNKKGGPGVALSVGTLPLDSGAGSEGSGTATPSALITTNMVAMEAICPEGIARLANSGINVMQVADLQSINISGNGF
Procedure, shortened: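 HepG2 cells transiently transfected with multiplexed cis-regulated reporter constructs, chemical exposure 24 h. Reporter mRNA quantified by RT-PCR with capillary electrophoresis; bidirectional fit relative to DMSO.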

[7] = ATG_SREBP_CIS: Attagene CIS-FACTORIAL HepG2 Assay for human Sterol Regulatory Element Binding (SREBP) (AID 2282962); settings: HepG2 Attagene cis-factorial SREBP reporter, mRNA; actives raise or lower the signal
Procedure, shortened: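 Endogenous SREBP activity read as cis-element-driven reporter transcript in transiently transfected HepG2, 24 h post-dosing; quantified via RT-PCR plus capillary electrophoresis of fluorescent fragments. Gain or loss of signal fitted relative to DMSO baseline.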

[8] = target: Signal transducer and activator of transcription 3 (Homo sapiens) (UniProt P40763); assay: ATG_STAT3_CIS: Attagene CIS-FACTORIAL HepG2 Assay for human Signal Transducer and Activator of Transcription 3 (STAT3) (AID 2282963); settings: HepG2, Attagene cis-factorial STAT3 reporter transcription; actives raise or lower the signal
Chain of Signal transducer and activator of transcription 3 (Homo sapiens) (P40763 whole entry, looked up): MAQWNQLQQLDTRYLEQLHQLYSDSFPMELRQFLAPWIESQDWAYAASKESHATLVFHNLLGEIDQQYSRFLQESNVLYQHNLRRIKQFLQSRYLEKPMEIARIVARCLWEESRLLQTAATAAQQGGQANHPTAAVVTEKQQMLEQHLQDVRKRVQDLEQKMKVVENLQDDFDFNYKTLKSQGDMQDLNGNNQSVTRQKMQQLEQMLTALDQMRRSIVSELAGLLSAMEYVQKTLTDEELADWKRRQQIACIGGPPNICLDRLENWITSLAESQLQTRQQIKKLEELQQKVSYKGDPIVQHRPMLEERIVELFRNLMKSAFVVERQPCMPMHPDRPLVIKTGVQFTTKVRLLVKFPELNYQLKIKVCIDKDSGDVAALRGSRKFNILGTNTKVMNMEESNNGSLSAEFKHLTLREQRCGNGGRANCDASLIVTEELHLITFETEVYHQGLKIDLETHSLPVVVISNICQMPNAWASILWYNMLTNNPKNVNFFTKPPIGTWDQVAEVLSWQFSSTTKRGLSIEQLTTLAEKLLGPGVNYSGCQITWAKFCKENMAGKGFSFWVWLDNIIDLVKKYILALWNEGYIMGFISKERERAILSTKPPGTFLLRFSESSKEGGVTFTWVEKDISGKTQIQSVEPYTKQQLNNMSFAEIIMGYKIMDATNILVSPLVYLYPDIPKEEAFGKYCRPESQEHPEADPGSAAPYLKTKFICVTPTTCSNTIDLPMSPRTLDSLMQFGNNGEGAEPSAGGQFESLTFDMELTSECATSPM
Procedure, shortened: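 Cis-factorial format: endogenous transcription factors in HepG2 drive transfected reporter units. After 24 h treatment, reporter RNA was reverse-transcribed, amplified, FAM-labelled and HpaI-digested before CE analysis; activity scored in both directions against DMSO.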

[9] = ATG_TA_CIS: Attagene CIS-FACTORIAL HepG2 Assay for human TA Basal Promoter (AID 2282964); settings: HepG2 Attagene CIS-factorial TA basal promoter reporter; actives raise or lower the signal
Procedure, shortened: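 HepG2 cells transiently transfected with multiple reporter units under cis promoter elements, reporting endogenous transcription factor activity; this endpoint tracks the TA basal promoter as background control. Reporter mRNA after 24 h dosing measured by RT-PCR/capillary electrophoresis; bidirectional fits versus DMSO.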

[10] = ATG_TCF_b_cat_CIS: Attagene CIS-FACTORIAL HepG2 Assay for human T-Cell-Factor with beta-catenin (TCF/b-cat) (AID 2282965); settings: HepG2 TCF/beta-catenin cis-reporter transcription, actives raise or lower the signal
Procedure, shortened: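 Endogenous TCF/LEF activity read as reporter transcript level via RT-PCR and capillary electrophoresis fluorescence in transfected HepG2, 24 h exposure; gain or loss of signal fitted against DMSO controls.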

[11] = ATG_TAL_CIS: Attagene CIS-FACTORIAL HepG2 Assay for human TAL Basal Promoter (AID 2282966); settings: HepG2 Attagene cis-factorial TAL promoter reporter; actives raise or lower the signal;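 further: background control endpoint measuring basal TAL promoter reporter mRNA not a specific factor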
Procedure, shortened: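 Human hepatoma HepG2 cells, transfected with promoter-regulated reporter units, were treated 24 h. Reporter transcript levels, measured through RT-PCR and capillary electrophoresis, were fitted for gain or loss relative to DMSO.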

[12] = ATG_TGFb_CIS: Attagene CIS-FACTORIAL HepG2 Assay for human Transforming Growth Factor (TGF) (AID 2282967); settings: HepG2 Attagene CIS TGFb reporter, mRNA transcription; actives raise or lower the signal
Procedure, shortened: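 HepG2 cells transiently transfected with cis-promoter-driven multiple reporter units measure endogenous TF activity; reporter mRNA quantified at 24 h by RT-PCR, FAM labeling, HpaI digestion and capillary electrophoresis. Bidirectional fit vs DMSO.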

[13] = target: Estrogen receptor (Homo sapiens) (UniProt P03372); assay: ATG_ERa_TRANS: Attagene TRANS-FACTORIAL HepG2 Assay for human Estrogen Receptor alpha (ERa) (AID 2282970; active means hit-call score of the fitted dose curve at least 0.9, where 1 is the maximum); settings: HepG2 Attagene TRANS ERa GAL4 reporter, mRNA
Chain of Estrogen receptor (Homo sapiens) (P03372 whole entry, looked up, the tested form may be a part): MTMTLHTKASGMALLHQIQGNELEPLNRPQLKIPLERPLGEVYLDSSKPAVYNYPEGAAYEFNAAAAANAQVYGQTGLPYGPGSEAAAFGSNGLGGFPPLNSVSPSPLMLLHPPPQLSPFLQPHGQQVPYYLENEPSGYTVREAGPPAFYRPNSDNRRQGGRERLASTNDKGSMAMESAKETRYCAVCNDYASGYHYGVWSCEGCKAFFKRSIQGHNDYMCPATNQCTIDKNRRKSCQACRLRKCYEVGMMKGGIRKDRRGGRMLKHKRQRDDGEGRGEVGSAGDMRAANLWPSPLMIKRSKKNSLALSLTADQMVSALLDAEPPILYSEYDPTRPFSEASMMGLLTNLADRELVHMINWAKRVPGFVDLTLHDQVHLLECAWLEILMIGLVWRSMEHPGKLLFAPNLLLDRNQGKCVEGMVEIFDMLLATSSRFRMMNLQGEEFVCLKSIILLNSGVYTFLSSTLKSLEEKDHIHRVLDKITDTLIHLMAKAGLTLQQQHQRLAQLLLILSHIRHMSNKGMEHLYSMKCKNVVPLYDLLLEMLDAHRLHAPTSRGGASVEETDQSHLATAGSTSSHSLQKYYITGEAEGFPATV
Procedure, shortened: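 Signal derives from fluorescence of labelled reporter PCR fragments separated by capillary electrophoresis. HepG2 cells transiently carrying multiple GAL4-UAS reporter units were treated 24 hours, and induction above DMSO baseline was fitted as activity.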

[14] = target: X-box-binding protein 1 (Homo sapiens) (UniProt P17861); assay: ATG_Xbp1_CIS: Attagene CIS-FACTORIAL HepG2 Assay for human X-box Binding Protein 1 (XBP1) (AID 2282972); settings: HepG2 XBP1 cis-element reporter, Attagene multiplex; actives raise or lower the signal
Chain of X-box-binding protein 1 (Homo sapiens) (P17861 whole entry, looked up): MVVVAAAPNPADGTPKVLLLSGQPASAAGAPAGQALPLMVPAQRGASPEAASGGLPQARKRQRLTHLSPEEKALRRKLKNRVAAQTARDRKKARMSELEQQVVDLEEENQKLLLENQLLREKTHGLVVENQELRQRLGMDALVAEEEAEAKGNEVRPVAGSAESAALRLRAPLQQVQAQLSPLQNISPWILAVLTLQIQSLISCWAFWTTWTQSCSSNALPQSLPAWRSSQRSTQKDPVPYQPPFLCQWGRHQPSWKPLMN
Procedure, shortened: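 Reporter transcripts were quantified by RT-PCR with fluorescent primer extension and capillary electrophoresis after 24 h chemical exposure. Cells: transiently transfected HepG2 carrying cis-regulated reporter constructs; data fitted bidirectionally relative to DMSO.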

[15] = ATG_PBREM_CIS: Attagene CIS-FACTORIAL HepG2 Assay for human Phenobarbital-responsive Enhancer Module (PBREM) (AID 2282955); settings: HepG2 PBREM cis-reporter, Attagene multiplexed transcription; actives raise or lower the signal
Procedure, shortened: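 HepG2 cells transiently transfected with multiple cis-regulated reporter units measure endogenous transcription factor activity; 24 h compound exposure. Reporter mRNA quantified by RT-PCR, fluorescent labelling, HpaI digestion and capillary electrophoresis; bidirectional fit versus DMSO.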

[16] = ATG_VDRE_CIS: Attagene CIS-FACTORIAL HepG2 Assay for human Vitamin D Receptor Element (VDRE) (AID 2282968); settings: HepG2 VDRE cis-reporter transcription, actives raise or lower the signal
Procedure, shortened: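 Measures endogenous factor activity through cis-element-driven reporter transcripts in transiently transfected HepG2. Cells are treated 24 h; reporter mRNA is quantified by RT-PCR and capillary electrophoresis; fitting is bidirectional.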

[17] = target: Nuclear receptor subfamily 1 group I member 3 (Homo sapiens) (UniProt Q14994); assay: ATG_CAR_TRANS: Attagene TRANS-FACTORIAL HepG2 Assay for human Constitutive Androstane Receptor (CAR) (AID 2282969; active means hit-call score of the fitted dose curve at least 0.9, where 1 is the maximum;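 further: activators raise reporter mRNA above DMSO so AC50 marks induction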); settings: HepG2 Attagene TRANS-FACTORIAL CAR reporter
Chain of Nuclear receptor subfamily 1 group I member 3 (Homo sapiens) (Q14994 whole entry, looked up, the tested form may be a part): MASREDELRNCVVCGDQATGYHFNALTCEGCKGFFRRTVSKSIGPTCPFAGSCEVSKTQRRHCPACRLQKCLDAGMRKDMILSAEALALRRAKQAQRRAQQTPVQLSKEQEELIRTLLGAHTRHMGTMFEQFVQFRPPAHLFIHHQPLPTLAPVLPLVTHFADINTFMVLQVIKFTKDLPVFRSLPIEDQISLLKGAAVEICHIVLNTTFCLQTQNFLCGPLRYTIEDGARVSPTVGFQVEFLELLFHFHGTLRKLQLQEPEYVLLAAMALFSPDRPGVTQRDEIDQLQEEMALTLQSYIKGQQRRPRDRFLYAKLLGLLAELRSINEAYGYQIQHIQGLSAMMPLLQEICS
Procedure, shortened: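 Signal is reporter mRNA induction relative to DMSO, measured 24 h after dosing by RT-PCR with fluorescent primer extension and capillary electrophoresis. Human HepG2 liver cells carried transiently transfected chimeric NR-Gal4/GAL4-UAS reporter constructs.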

[18] = ATG_GAL4_TRANS: Attagene TRANS-FACTORIAL HepG2 Assay for GAL4 (Internal Marker) (AID 2282976; active means hit-call score of the fitted dose curve at least 0.9, where 1 is the maximum); settings: HepG2 Attagene TRANS GAL4 internal marker reporter
Procedure, shortened: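 Liver HepG2 line bearing multiplexed GAL4-UAS reporter constructs; 24 h chemical treatment. Transcripts were quantified as fluorescent fragments on capillary electrophoresis after RT-PCR and HpaI cut, with activity fitted upward from DMSO.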

[19] = target: Steroid hormone receptor ERR1 (Homo sapiens) (UniProt P11474); assay: ATG_ERRa_TRANS: Attagene TRANS-FACTORIAL HepG2 Assay for human Estrogen-Related Receptor alpha (ERRa) (AID 2282971; active means hit-call score of the fitted dose curve at least 0.9, where 1 is the maximum); settings: HepG2 Attagene TRANS reporter, ERRa transactivation
Chain of Steroid hormone receptor ERR1 (Homo sapiens) (P11474 whole entry, looked up, the tested form may be a part): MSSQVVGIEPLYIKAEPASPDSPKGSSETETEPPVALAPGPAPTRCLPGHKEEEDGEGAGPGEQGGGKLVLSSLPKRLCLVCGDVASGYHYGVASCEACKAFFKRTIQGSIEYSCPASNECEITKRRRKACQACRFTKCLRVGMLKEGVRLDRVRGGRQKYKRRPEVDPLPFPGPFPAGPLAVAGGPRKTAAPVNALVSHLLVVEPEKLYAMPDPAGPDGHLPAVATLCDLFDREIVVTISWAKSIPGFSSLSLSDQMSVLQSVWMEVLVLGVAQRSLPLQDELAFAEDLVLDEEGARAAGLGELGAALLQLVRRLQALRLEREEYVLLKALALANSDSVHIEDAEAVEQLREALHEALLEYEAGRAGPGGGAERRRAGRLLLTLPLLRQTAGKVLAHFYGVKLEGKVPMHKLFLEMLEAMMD
Procedure, shortened: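 Signal gain relative to DMSO for an ERRa-Gal4 chimeric receptor, read as reporter mRNA by RT-PCR/capillary electrophoresis. Human HepG2 liver cells, transient multiplex reporter transfection, 24 h chemical exposure.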

Measured: outcome

COC(=O)[C@H](Cc1ccccc1)NC(=O)[C@@H](N)CC(=O)O (H-Asp-Phe-OMe)
inactive: [1] | [2] | [3] | [4] | [5] | [6] | [7] | [8] | [9] | [10] | [11] | [12] | [13] | [14]

COC(=O)C=Cc1ccccc1
inactive: [15] | [1] | [4] | [5] | [7] | [8] | [9] | [10] | [11] | [12] | [16] | [17] | [13] | [14] | [18]

CO[Si](C)(C)OC
inactive: [15] | [1] | [5] | [6] | [7] | [8] | [9] | [10] | [11] | [12] | [17] | [13] | [14] | [18]

COc1nccnc1CC(C)C
inactive: [1] | [2] | [3] | [4] | [5] | [6] | [7] | [8] | [9] | [10] | [11] | [12] | [16] | [13] | [19] | [14] | [18]
